Assay results published in PubChem BioAssay (EPA / NIEHS).
Several values for one entry are separate records, joined by “and”; a condition that tells them apart may be missing. Equal entries are not always repeated. Records with an inconclusive call do not appear. Activity calls are given as the source filed them. The calls were made as follows: active = hit-call score of the fitted dose curve at least 0.9, where 1 is the maximum; inconclusive = response in the unintended direction; inactive = score below 0.9.

How the values were obtained:
[1] = biological target: Cytochrome P450 2C19 (Homo sapiens) (UniProt P33261); experiment: NVS_ADME_hCYP2C19: NovaScreen (NVS) CYP450-related Enzyme Activity (ADME) Assay for human CYP2C19 (AID 2283113);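 as to AC50: potency for inhibition seen as loss of fluorescent signal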
In short: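 Chemicals first screened in duplicate at 10 uM against recombinant human enzyme produced in insect cells; confirmed actives then run as concentration series. Fluorogenic substrate turnover read by fluorescence after 1 h, normalised to acetonitrile.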

[2] = biological target: human Ephrin type-A Receptor 1 (EphA1), EPHA1 (gene 2041) (UniProt P21709); experiment: NVS_ENZ_hEphA1: NovaScreen (NVS) Enzymatic Assay for human Ephrin type-A Receptor 1 (EphA1) (AID 2283158);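 also: activity is signal loss versus DMSO meaning EphA1 kinase inhibition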
Chain of human Ephrin type-A Receptor 1 (EphA1), EPHA1 (gene 2041) (P21709 whole entry, looked up): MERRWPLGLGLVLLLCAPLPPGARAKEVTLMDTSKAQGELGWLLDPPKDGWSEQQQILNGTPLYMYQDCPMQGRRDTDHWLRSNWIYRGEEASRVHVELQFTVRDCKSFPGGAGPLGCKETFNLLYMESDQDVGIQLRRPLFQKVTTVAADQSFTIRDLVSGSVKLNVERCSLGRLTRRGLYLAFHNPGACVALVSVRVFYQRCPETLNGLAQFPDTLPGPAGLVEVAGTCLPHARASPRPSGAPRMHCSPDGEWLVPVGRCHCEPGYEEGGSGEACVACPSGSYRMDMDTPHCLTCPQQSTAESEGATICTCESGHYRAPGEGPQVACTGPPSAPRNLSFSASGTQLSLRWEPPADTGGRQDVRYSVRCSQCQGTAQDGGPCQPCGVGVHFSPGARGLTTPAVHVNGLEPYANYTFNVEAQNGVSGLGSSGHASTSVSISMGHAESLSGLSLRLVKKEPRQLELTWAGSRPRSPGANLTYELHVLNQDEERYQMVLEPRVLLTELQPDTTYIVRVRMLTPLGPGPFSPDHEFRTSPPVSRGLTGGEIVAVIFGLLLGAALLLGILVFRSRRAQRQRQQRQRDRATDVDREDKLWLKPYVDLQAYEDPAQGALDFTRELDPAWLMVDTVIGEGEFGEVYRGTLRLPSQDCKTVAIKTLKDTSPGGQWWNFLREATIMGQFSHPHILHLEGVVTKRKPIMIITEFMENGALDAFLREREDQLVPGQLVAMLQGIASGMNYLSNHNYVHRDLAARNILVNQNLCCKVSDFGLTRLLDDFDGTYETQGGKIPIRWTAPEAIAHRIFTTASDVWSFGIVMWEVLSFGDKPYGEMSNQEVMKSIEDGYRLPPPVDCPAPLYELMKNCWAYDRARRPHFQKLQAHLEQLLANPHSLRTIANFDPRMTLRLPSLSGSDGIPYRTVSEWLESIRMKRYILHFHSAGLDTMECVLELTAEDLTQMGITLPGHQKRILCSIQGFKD
In short: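 Biochemical kinase assay run cell-free; 1 h incubation; readout is fluorescence with mobility-shift separation of product. Concentration-response up to 50 uM for actives from a 25 uM screen.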

[3] = biological target: human FYN Proto-Oncogene, Src family Tyrosine Kinase (Fyn), FYN (gene 2534) (UniProt P06241); experiment: NVS_ENZ_hFyn: NovaScreen (NVS) Enzymatic Assay for human FYN Proto-Oncogene, Src family Tyrosine Kinase (Fyn) (AID 2283161)
Chain of human FYN Proto-Oncogene, Src family Tyrosine Kinase (Fyn), FYN (gene 2534) (P06241 whole entry, looked up): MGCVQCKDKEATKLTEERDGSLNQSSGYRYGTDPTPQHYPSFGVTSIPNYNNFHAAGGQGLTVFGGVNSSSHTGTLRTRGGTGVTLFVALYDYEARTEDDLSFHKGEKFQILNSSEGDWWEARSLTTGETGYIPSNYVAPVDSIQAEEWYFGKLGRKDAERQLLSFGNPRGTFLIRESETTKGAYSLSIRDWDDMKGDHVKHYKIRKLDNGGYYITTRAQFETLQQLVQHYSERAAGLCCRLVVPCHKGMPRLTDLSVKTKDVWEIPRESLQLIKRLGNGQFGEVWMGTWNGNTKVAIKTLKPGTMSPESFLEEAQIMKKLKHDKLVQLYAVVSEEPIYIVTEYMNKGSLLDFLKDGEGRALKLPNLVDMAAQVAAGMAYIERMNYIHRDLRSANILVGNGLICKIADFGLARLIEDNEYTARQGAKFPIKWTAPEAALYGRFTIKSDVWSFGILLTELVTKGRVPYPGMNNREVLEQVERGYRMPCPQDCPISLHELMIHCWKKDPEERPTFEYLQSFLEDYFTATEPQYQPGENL
In short: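 Cell-free kinase activity read by fluorescence after mobility-shift separation of substrate and product, 1 h post-dose. Initial single concentration 25 uM in duplicate, then concentration-response follow-up; DMSO baseline.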

[4] = biological target: Glycogen synthase kinase-3 beta (Homo sapiens) (UniProt P49841); experiment: NVS_ENZ_hGSK3b: NovaScreen (NVS) Enzymatic Assay for human Glycogen Synthase Kinase-3 beta (GSK3b) (AID 2283165)
Chain of Glycogen synthase kinase-3 beta (Homo sapiens) (P49841 whole entry, looked up): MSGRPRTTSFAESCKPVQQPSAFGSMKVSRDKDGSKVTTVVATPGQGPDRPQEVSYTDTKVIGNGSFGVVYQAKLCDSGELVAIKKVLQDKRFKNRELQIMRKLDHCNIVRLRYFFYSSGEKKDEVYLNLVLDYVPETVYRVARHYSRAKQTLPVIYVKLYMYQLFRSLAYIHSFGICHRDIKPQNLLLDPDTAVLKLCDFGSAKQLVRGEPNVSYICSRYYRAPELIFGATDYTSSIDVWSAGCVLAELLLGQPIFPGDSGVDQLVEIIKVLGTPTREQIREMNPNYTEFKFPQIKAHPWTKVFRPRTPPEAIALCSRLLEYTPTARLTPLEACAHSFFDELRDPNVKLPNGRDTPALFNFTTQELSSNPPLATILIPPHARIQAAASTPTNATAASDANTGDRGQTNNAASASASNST
In short: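 Recombinant enzyme with specific fluorescent substrate, 1 h, product separated by electrophoretic mobility shift. Primary duplicate screen at 25 uM; actives (e.g. 30% inhibition) followed in singleton concentration-response to 50 uM. Signal loss fitted versus DMSO.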

[5] = biological target: Cytochrome P450 3A4 (Homo sapiens) (UniProt P08684); experiment: NVS_ADME_hCYP3A4: NovaScreen (NVS) CYP450-related Enzyme Activity (ADME) Assay for human CYP3A4 (AID 2283110)
Chain of Cytochrome P450 3A4 (Homo sapiens) (P08684 whole entry, looked up): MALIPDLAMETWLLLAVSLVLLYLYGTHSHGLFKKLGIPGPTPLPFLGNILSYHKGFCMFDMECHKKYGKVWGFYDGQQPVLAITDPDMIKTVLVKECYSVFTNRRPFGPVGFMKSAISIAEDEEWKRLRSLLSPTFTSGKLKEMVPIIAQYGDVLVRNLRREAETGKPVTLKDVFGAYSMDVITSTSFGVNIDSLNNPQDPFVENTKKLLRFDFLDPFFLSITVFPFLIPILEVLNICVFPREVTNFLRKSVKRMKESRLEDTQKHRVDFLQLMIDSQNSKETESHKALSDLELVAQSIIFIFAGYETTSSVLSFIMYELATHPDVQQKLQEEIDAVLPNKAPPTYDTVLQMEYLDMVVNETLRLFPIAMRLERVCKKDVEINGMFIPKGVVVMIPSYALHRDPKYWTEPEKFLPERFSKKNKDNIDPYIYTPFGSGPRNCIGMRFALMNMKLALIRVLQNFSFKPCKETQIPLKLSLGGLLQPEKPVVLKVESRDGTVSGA
In short: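 Compounds screened in duplicate at 10 uM, with follow-up concentration-response for actives, against insect-cell-expressed recombinant enzyme. Activity read by fluorescence 0.33 h after dosing; loss of signal versus acetonitrile control indicates inhibition.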

[6] = biological target: human Beta-secretase (BACE), BACE1 (gene 23621) (UniProt P56817); experiment: NVS_ENZ_hBACE: NovaScreen (NVS) Enzymatic Assay for human Beta-secretase (BACE) (AID 2283140);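 also: hits are inhibitors that reduce fluorescent substrate signal versus DMSO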
In short: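 Enzyme activity of SF9-produced BACE1 is measured cell-free by fluorescence, 1 hour post dosing, normalised to DMSO. Screening used 25 uM in duplicate, with concentration-response follow-up for actives.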

[7] = biological target: human Dual Specificity Protein Phosphatase 3 (DUSP3), DUSP3 (gene 1845) (UniProt P51452); experiment: NVS_ENZ_hDUSP3: NovaScreen (NVS) Enzymatic Assay for human Dual Specificity Protein Phosphatase 3 (DUSP3) (AID 2283152);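 also: phosphatase activity of recombinant human DUSP3 on a fluorogenic substrate without cells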
Chain of human Dual Specificity Protein Phosphatase 3 (DUSP3), DUSP3 (gene 1845) (P51452 whole entry, looked up): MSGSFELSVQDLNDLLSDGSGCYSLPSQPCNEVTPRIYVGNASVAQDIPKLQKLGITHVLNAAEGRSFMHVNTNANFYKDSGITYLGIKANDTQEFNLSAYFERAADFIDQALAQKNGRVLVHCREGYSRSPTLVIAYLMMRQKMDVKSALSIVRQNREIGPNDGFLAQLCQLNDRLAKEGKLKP
In short: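 Cell-free fluorescence-intensity enzyme activity assay with recombinant protein and substrate; loss of signal fitted relative to DMSO baseline. Primary screen in duplicate at 25 uM, actives then run in concentration series; measured 0 h after dosing.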

[8] = biological target: human AKT serine/threonine Kinase 1 (AKT1), AKT1 (gene 207) (UniProt P31749); experiment: NVS_ENZ_hAKT1: NovaScreen (NVS) Enzymatic Assay for human AKT serine/threonine Kinase 1 (AKT1) (AID 2283138)
Chain of human AKT serine/threonine Kinase 1 (AKT1), AKT1 (gene 207) (P31749 whole entry, looked up): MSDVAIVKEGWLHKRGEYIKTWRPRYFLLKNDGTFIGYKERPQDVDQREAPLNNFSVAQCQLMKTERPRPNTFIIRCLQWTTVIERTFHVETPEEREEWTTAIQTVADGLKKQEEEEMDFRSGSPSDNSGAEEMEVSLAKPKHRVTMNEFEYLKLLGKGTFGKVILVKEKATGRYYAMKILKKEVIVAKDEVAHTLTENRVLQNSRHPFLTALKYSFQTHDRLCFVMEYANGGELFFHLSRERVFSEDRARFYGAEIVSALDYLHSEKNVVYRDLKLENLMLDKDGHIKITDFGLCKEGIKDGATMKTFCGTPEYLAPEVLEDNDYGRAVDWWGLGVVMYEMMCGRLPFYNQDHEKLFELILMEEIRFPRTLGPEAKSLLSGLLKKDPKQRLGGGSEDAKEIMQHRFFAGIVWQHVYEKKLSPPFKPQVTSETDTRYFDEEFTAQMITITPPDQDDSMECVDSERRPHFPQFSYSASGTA
In short: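 A biochemical assay with recombinant enzyme and specific substrate, read by fluorescence intensity with mobility-shift separation 1 hour after dosing. Actives from 25 uM duplicate screening were titrated up to 50 uM against DMSO baseline.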

[9] = biological target: human Acid Phosphatase 1 (ACP1), ACP1 (gene 52) (UniProt P24666); experiment: NVS_ENZ_hACP1: NovaScreen (NVS) Enzymatic Assay for human Acid Phosphatase 1 (ACP1) (AID 2283136)
Chain of human Acid Phosphatase 1 (ACP1), ACP1 (gene 52) (P24666 whole entry, looked up): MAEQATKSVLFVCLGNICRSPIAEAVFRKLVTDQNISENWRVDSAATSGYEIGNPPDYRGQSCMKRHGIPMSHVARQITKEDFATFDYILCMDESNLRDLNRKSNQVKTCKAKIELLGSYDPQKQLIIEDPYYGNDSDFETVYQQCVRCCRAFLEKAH
In short: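 Cell-free fluorescence read-out of phosphatase activity, substrate and product separated by mobility shift, taken 1.5 h after compound addition; protein produced in Sf9. Single 25 uM duplicate screen, followed by concentration series for actives, scored as signal loss relative to DMSO.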

[10] = biological target: human AKT serine/threonine Kinase 2 (AKT2), AKT2 (gene 208) (UniProt P31751); experiment: NVS_ENZ_hAKT2: NovaScreen (NVS) Enzymatic Assay for human AKT serine/threonine Kinase 2 (AKT2) (AID 2283141)
Chain of human AKT serine/threonine Kinase 2 (AKT2), AKT2 (gene 208) (P31751 whole entry, looked up): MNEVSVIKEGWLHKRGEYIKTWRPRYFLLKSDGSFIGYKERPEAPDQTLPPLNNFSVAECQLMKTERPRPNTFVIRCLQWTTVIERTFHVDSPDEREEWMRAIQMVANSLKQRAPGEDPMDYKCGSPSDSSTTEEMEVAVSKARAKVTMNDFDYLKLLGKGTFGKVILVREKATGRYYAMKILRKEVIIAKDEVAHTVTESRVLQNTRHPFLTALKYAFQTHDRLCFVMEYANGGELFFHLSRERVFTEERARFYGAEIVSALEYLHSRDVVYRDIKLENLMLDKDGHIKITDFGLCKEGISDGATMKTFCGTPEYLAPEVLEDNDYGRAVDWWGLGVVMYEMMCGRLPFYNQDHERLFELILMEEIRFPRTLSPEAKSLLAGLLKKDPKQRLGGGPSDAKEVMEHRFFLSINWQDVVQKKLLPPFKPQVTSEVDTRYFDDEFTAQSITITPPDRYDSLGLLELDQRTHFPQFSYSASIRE
In short: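 Cell-free fluorescence/electrophoretic mobility shift readout of recombinant human AKT2 activity, 1 h after chemical dosing. Duplicate primary screen at 25 uM, then singleton concentration-response up to 50 uM; loss of signal versus DMSO baseline.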

[11] = biological target: Histone deacetylase 3 (Homo sapiens) (UniProt O15379); experiment: NVS_ENZ_hHDAC3: NovaScreen (NVS) Enzymatic Assay for human Histone Deacetylase 3 (HDAC3) (AID 2283163)
Chain of Histone deacetylase 3 (Homo sapiens) (O15379 whole entry, looked up): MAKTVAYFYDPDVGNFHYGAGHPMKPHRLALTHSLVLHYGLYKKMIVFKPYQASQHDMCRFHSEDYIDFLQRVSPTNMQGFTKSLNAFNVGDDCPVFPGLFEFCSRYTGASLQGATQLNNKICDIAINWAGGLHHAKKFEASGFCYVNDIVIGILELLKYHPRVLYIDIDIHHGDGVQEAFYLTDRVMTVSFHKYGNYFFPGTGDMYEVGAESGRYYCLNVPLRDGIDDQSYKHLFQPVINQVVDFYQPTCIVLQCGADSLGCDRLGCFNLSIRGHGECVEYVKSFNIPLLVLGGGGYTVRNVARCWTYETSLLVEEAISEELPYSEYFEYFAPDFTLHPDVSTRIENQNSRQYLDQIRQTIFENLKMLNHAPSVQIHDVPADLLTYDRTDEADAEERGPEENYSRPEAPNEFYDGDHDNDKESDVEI
In short: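 Cell-free enzyme format: loss of fluorescent product after mobility-shift separation, 1 h incubation, recombinant human HDAC3. Single 25 uM duplicate screen first, then concentration series to a 50 uM top for hits; DMSO as baseline.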

[12] = biological target: human Colony Stimulating Factor 1 Receptor (CSF1R), CSF1R (gene 1436) (UniProt P07333); experiment: NVS_ENZ_hCSF1R: NovaScreen (NVS) Enzymatic Assay for human Colony Stimulating Factor 1 Receptor (CSF1R) (AID 2283150)
In short: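 Compounds screened in duplicate at 25 uM, then concentration-response (top 50 uM) for those passing threshold such as 30% inhibition; recombinant CSF1R activity measured 1 h post-dosing via fluorescent substrate/product mobility-shift separation, loss of signal versus DMSO.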

[13] = biological target: human Caspase 5 (CASP5), CASP5 (gene 838) (UniProt P51878); experiment: NVS_ENZ_hCASP5: NovaScreen (NVS) Enzymatic Assay for human Caspase 5 (CASP5) (AID 2283137)
Chain of human Caspase 5 (CASP5), CASP5 (gene 838) (P51878 whole entry, looked up): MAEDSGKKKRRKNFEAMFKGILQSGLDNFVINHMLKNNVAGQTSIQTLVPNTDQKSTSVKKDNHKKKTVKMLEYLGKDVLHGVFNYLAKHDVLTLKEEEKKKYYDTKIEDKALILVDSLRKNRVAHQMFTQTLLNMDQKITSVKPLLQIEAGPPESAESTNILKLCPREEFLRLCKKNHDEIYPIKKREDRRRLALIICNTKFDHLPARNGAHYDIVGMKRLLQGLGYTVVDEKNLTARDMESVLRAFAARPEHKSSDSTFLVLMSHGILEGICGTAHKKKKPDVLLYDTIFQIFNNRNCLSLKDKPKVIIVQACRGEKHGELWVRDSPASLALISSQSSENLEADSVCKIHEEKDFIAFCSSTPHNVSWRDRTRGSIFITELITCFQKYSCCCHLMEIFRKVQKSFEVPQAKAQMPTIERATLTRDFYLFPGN
In short: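 Caspase 5 enzyme activity, detected as fluorescence signal loss, is measured in a biochemical format using E. coli-expressed protein. Reading occurs 2 hours post-dosing. Screening runs at 25 uM, with confirmed actives titrated to 50 uM maximum.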

[14] = biological target: human Elastase, ELANE (gene 1991) (UniProt P08246); experiment: NVS_ENZ_hElastase: NovaScreen (NVS) Enzymatic Assay for human Elastase (AID 2283153)
Chain of human Elastase, ELANE (gene 1991) (P08246 whole entry, looked up): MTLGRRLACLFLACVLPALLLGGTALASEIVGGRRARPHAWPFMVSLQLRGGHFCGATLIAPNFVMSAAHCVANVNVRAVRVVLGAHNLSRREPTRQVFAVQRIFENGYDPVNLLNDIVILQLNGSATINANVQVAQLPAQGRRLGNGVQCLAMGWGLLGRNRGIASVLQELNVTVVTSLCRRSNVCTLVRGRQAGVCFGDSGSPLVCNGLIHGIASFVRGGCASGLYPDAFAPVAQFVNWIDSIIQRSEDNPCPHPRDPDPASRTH
In short: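 Concentration-response to 50 uM max, run singly for chemicals passing a threshold (e.g., 30% inhibition) in a duplicate 25 uM single-point screen. Neutrophil-derived human elastase, absorbance read-out of enzyme activity at 1.5 h; DMSO baseline.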

[15] = biological target: human Caspase 4 (CASP4), CASP4 (gene 837) (UniProt P49662); experiment: NVS_ENZ_hCASP4: NovaScreen (NVS) Enzymatic Assay for human Caspase 4 (CASP4) (AID 2283143)
In short: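 Compounds were first tested in duplicate at 25 uM, and hits were titrated singly to a 50 uM maximum. Recombinant protease from E. coli was read by fluorescence 2 h post-dose, and activity loss was fitted against the DMSO baseline.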

CDK2 (gene 1017) = CDK2 (gene 1017) (UniProt P24941); experiment: NVS_ENZ_hCDK2: NovaScreen (NVS) Enzymatic Assay for human Cyclin-Cependent Kinase 2 (CDK2) (AID 2283144)
In short: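 Compounds screened in duplicate at 25 uM, then in singleton concentration-response to a maximum of 50 uM, against recombinant CDK2; kinase activity read 1 hr after dosing by fluorescence with mobility-shift separation of substrate and product.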

[16] = biological target: human Casein Kinase 1-delta (CK1D), CSNK1D (gene 1453) (UniProt P48730); experiment: NVS_ENZ_hCK1D: NovaScreen (NVS) Enzymatic Assay for human Casein Kinase 1-delta (CK1D) (AID 2283148)
In short: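 Recombinant human CK1-delta, cell-free; fluorescent substrate with electrophoretic mobility-shift separation of product, read 1 h after dosing. Single 25 uM duplicate screen, then concentration-response up to 50 uM; loss of signal vs DMSO.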

Caspase-3 (Homo sapiens) = Caspase-3 (Homo sapiens) (UniProt P42574); experiment: NVS_ENZ_hCASP3: NovaScreen (NVS) Enzymatic Assay for human Caspase 3 (CASP3) (AID 2283139)
In short: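 Single-concentration screening at 25 uM in duplicate, with concentration-response follow-up to a 50 uM maximum for chemicals passing the threshold. Caspase-3 (human, E. coli-expressed) activity was read as substrate fluorescence after 1 h, with loss of signal relative to DMSO.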

[17] = biological target: human Esterase Plasma (ES), BCHE (gene 590) (UniProt P06276); experiment: NVS_ENZ_hES: NovaScreen (NVS) Enzymatic Assay for human Esterase Plasma (ES) (AID 2283157)
In short: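 Primary single-concentration screen at 25 uM in duplicate, then concentration-response to a 50 uM top dose. Human plasma esterase activity detected colorimetrically after 0.25 h incubation, with DMSO as baseline.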

## Cc1nccn1-c1ccc(Sc2cccc(C3(C(N)=O)CCOCC3)c2)cc1
[1]
  AC50: 5.95 µM (active)

## O=C(NO)C1(NS(=O)(=O)c2ccc(Oc3ccc(F)cc3)cc2)CCOCC1
[1]
  outcome: inactive
[2]
  outcome: inactive
[3]
  outcome: inactive
[4]
  outcome: inactive

## C=CCc1cc(S(=O)(=O)c2ccc(O)c(CC=C)c2)ccc1O
[5]
  AC50: 4.54 µM (active)
[1]
  AC50: 0.164 µM (active)
[6]
  AC50: 15.2 µM (active)
[7]
  outcome: inactive

## NNC(=O)c1ccncc1
[1]
  AC50: 1.49 µM (active)
[8]
  outcome: inactive

## Cc1nc(-c2ccccn2)ncc1C(=O)Nn1cc(C)c2cc(F)ccc21
[9]
  outcome: inactive
[10]
  outcome: inactive
[2]
  outcome: inactive
[11]
  outcome: inactive

## Cc1ncc([C@@H](CCCCCCc2ccc3c(n2)NCCC3)CC(=O)O)cn1
[9]
  outcome: inactive
[8]
  outcome: inactive
[12]
  outcome: inactive
[4]
  outcome: inactive

## NC(=O)N1c2ccccc2C=Cc2ccccc21
[1]
  outcome: inactive

## CCCCCCCCCCCCCCCCOS(=O)(=O)O
[13]
  AC50: 2.18 µM (active)
[6]
  AC50: 1.27 µM (active)
[7]
  outcome: inactive
[14]
  AC50: 4.2 µM (active)

## CCCOc1ccc(S(=O)(=O)N2CCN(CC)CC2)cc1-c1nc2c(CC)n(Cc3ccccn3)nc2c(=O)[nH]1
[1]
  AC50: 1.45 µM (active)

## CCCCCCCC/C=C\CCCCCCCC(=O)OC[C@@H](O)[C@H]1OC[C@H](O)[C@H]1O
[8]
  outcome: inactive
[6]
  AC50: 6.7 µM (active)
[10]
  AC50: 42.1 µM (active)
[15]
  outcome: inactive
[3]
  outcome: inactive
[4]
  outcome: inactive

## CC(C)C(=O)Nc1ccc([N+](=O)[O-])c(C(F)(F)F)c1
[1]
  AC50: 3.2 µM (active)
[15]
  outcome: inactive

## O=c1[nH]cnc2c1ncn2[C@H]1CC[C@@H](CO)O1
[8]
  outcome: inactive
[10]
  outcome: inactive
CDK2 (gene 1017)
  AC50: 25 µM (active)
[16]
  outcome: inactive
[2]
  outcome: inactive
[11]
  outcome: inactive
[4]
  outcome: inactive

## CCCC(CCC)C(=O)O
[1]
  AC50: 10 µM (active)
[8]
  outcome: inactive
[10]
  outcome: inactive
CDK2 (gene 1017)
  outcome: inactive
[3]
  outcome: inactive
[4]
  outcome: inactive

## NC(=O)NN=Cc1ccc([N+](=O)[O-])o1
Caspase-3 (Homo sapiens)
  AC50: 20.9 µM (active)
[11]
  AC50: 1.26 µM (active)
[4]
  outcome: inactive

## COCc1nnc(-c2ccc[n+]([O-])c2)n1-c1c(Cl)c(Cl)cc2[nH]c(=O)c(=O)[nH]c12
[1]
  AC50: 4.13 µM (active)

## CCCCCCCCCC
[5]
  AC50: 6.55 µM (active)
[1]
  AC50: 5.72 µM (active)
[6]
  outcome: inactive
[7]
  outcome: inactive
[17]
  outcome: inactive

## S=P(N1CC1)(N1CC1)N1CC1
[1]
  AC50: 5.2 µM (active)
[6]
  AC50: 22.4 µM (active)
[7]
  AC50: 20.3 µM (active) and 26.1 µM (active)
[2]
  outcome: inactive

## OCCOCCOCCO
[5]
  outcome: inactive
[10]
  outcome: inactive
[2]
  outcome: inactive

## O=S(=O)(O)c1ccc(N=Nc2c(O)ccc3cc(S(=O)(=O)O)ccc23)cc1
Caspase-3 (Homo sapiens)
  AC50: 37.7 µM (active)

## COc1cc(C(C)C)c2c(c1)S(=O)(=O)N(COc1cc(=O)n3cccc(OCCN4CCCCC4)c3n1)C2=O
[5]
  AC50: 0.9 µM (active)
[14]
  AC50: 0.0341 µM (active)

## OCc1c[nH]c2ccccc12
[1]
  AC50: 0.574 µM (active)
[13]
  AC50: 25 µM (active) and 29.7 µM (active)
[6]
  AC50: 25 µM (active)
[7]
  AC50: 19.5 µM (active) and 15.4 µM (active)
[17]
  AC50: 15.3 µM (active) and 19.1 µM (active)
[2]
  outcome: inactive

## c1ccc(C(O[C@@H]2CCCN(CCc3ccc4c(c3)OCO4)C2)c2ccccc2)cc1
[1]
  AC50: 5.04 µM (active)
[17]
  AC50: 7.95 µM (active)
[4]
  outcome: inactive

## CCCCCCOC(=O)CC(CC(=O)OCCCCCC)(OC(=O)CCC)C(=O)OCCCCCC
[1]
  AC50: 2.71 µM (active)
[7]
  outcome: inactive
[14]
  outcome: inactive

## Cc1ccc(S(=O)(=O)NC(=O)NN2CCCCCC2)cc1
[10]
  outcome: inactive

## COc1cc2c(c(OC)c1OC)-c1ccc(OC)c(=O)cc1[C@@H](NC(C)=O)CC2
[15]
  AC50: 0.485 µM (active)
[11]
  outcome: inactive

## CC(C)CC(C)O (stereo not given)
[15]
  AC50: 8.65 µM (active)

## CCN(CC)C(=S)SSC(=S)N(CC)CC
[7]
  outcome: inactive

## CCCCN1C(=O)[C@@H]([C@H](O)C2CCCCC2)NC(=O)C12CCN(Cc1ccc(Oc3ccc(C(=O)O)cc3)cc1)CC2
[7]
  AC50: 14.8 µM (active)

## OCC(CO)(CO)CO
[2]
  outcome: inactive

## CCCCCCCCN(C)C
[2]
  outcome: inactive
